Experimental findings from PubChem BioAssay (NCATS) are described below.

The structures appear in SMILES notation. Inconclusive results are not listed. Unmarked numbers belong to inactive results. Active and inactive are the calls of the source. Calls follow the shape of the dose curve; as a rule, active = well fitted curve in the direction sought with a large enough effect; inconclusive = small, poorly fitted or top-dose-only effect, or effect the other way, or another doubt; inactive = no such curve, though single readings can be large or run the other way.

In the assay the target is Transient receptor potential cation channel subfamily V member 1 (Homo sapiens) (UniProt Q8NER1). Nature of the assay: HTS Assay for Compounds that Act as Enhancers of the Vanilloid Receptor 1 (AID 488979). Also: 0% is about no effect. To be noted: TRPV1-expressing cells, enhancer of channel activity; series mostly up to 41.7 µM; activity change, positive = enhancement: at the top concentration. From the text: The transient receptor potential ion channel, family V, number 1, (TRPV1) is one of the most important molecular transducers of painful stimuli and a potential target for analgesic drug development. Although recent clinical trials with orthosteric antagonists have not produced a successful drug because of a hyperthermia side effect and their tendency to block thermal noxious pain, this ion channel is undeniably well placed in the pain pathway, and the idea of blocking pain signals before they enter the CNS is an excellent concept and of proven efficacy when TRPV1 agonists are used. We propose a new approach involving allosteric modulation to impose an activity-dependent constraint within the context of inflammation and tissue damage that would alter the responsiveness of the channel in a way that an orthosteric vanilloid antagonist cannot achieve. We believe that the allosteric modulator approach has not been explored for this target.
Chain of Transient receptor potential cation channel subfamily V member 1 (Homo sapiens) (Q8NER1 whole entry, looked up): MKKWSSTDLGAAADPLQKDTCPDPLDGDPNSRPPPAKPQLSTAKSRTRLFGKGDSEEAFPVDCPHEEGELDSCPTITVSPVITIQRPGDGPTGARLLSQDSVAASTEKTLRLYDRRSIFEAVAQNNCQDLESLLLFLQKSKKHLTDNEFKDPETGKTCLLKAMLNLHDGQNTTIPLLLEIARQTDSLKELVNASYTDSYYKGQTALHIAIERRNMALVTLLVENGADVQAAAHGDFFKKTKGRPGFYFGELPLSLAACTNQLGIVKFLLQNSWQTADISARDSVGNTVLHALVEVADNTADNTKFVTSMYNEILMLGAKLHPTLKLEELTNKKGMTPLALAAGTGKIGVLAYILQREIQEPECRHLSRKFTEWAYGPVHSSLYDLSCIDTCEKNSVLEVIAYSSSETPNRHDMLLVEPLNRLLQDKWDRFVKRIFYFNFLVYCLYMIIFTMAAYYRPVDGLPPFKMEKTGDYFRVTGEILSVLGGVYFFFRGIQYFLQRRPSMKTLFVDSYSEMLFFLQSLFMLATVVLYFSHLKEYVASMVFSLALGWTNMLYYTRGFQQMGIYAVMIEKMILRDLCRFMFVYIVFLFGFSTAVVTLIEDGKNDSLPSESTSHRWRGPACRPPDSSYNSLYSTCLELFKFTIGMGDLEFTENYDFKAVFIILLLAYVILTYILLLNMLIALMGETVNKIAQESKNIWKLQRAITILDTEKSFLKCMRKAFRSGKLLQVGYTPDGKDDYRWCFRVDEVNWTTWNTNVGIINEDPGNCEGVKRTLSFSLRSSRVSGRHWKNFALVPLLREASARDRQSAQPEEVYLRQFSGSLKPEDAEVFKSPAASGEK
The main goal of this proposal is to identify additional, new, potent allosteric modulators of TRPV1 that can be used to investigate TRPV1 function. Our recent report provides evidence of proof of concept, but the compounds are just at the edge of utility in terms of potency. […] The question of whether they can be used as analgesic agents is complex, but if suitable compounds are identified then testing for analgesic properties will be conducted.
Upon TRPV1 activation in TRPV1 cells, the channel opens and extracellular cations flow through the channel into the cytosol. A calcium binding dye (Fluo-8) becomes fluorescent when bound to calcium. This dye is pre-loaded into cells and is used as a marker for calcium influx.
The amount of accumulated calcium is precisely quantified using the FDSS kinetic reader and the calcium dye.
For the HTS assay, freshly prepared cells are plated at a density of 2000/well in 3 ul medium in 1536-well plates and cultured overnight at 35.5C. Cells will be loaded with 1 ul of the homogeneous calcium dye (ABD Bioquest) at room temperature for 40 to 90 minutes. Plates will be loaded into the FDSS kinetic reader and a 1 sec / cycle for 10 second baseline signal will be measured. Compound library will then be added with a pintool at 23 nl and measured kinetically for 3 minutes. This portion of the read is considered the agonist portion of the screen. Following the 3 minutes of incubation, an on board pipettor will deliver 1 ul of capsaicin for a final concentration equal to the EC20. Signal will be measured kinetically for an additional 2 minutes. This portion of the read is considered the allosteric enhancer portion of the screen.
The FDSS reader has a standard filter set capable of measuring calcium bound Fluo-8 (ex=480 and em=520 nm).
Consider `CCC1(C2=NCCN2)Cc2ccccc2O1` (configuration not stated), for which the “activity change, positive = enhancement” value is 6.38%.

In the case of `c1ccc2c(c1)OCC(C1=NCCN1)O2` (configuration not stated), the “activity change, positive = enhancement” value was 13.2%.

In the case of `CC[N+](CC)(CC)CC`, the “activity change, positive = enhancement” value is -3.53%.

`CNCC(O)c1ccc(O)cc1` (configuration not stated): the “activity change, positive = enhancement” value is 5.84%.

`NN=C(N)N`: the result was inactive.

Consider `C=C(C)[C@H]1Cc2c(ccc3c2O[C@@H]2COc4cc(OC)c(OC)cc4[C@@H]2C3=O)O1`, for which the “activity change, positive = enhancement” value is -8.67%.

Turning to `Cc1cccc(C)c1NC1=NCCCS1`, the “activity change, positive = enhancement” value was 8.09%.

With `Cc1ncc(CNC(=O)N(CCCl)N=O)c(N)n1`, the “activity change, positive = enhancement” value was -11%.

Consider `CCn1cc(C(=O)O)c(=O)c2ccc(C)nc21`, for which the “activity change, positive = enhancement” value was 1.2%.

Consider `Clc1cccc(N2CCNCC2)c1`, for which the “activity change, positive = enhancement” value was 17.8%.

Regarding `N#CC(C#N)=Cc1ccc(O)c(O)c1`, the “activity change, positive = enhancement” value was -7.06%.

Consider `Cc1ccc(S(=O)(=O)N[C@@H](CCCCN)C(=O)CCl)cc1`, for which the “activity change, positive = enhancement” value is -5.78%.

For `NCC(CC(=O)O)c1ccc(Cl)cc1` (configuration not stated), the “activity change, positive = enhancement” value is 6.32%.

With `NCC(O)c1ccc(O)cc1` (configuration not stated), the “activity change, positive = enhancement” value is -6.24%.

`NCC1(CC(=O)O)CCCCC1`: the “activity change, positive = enhancement” value is -4.34%.

Consider `COc1ccccc1N1CCNCC1`, for which the “activity change, positive = enhancement” value was 4.56%.

`O=c1[nH]c2ccccc2n1C1CCN(CCCC(c2ccc(F)cc2)c2ccc(F)cc2)CC1`: the “activity change, positive = enhancement” value was -18.6%.

On to `O=C1NCN(c2ccccc2)C12CCN(CC1COc3ccccc3O1)CC2` (configuration not stated), for which the “activity change, positive = enhancement” value is -1.57%.

Turning to `Nc1ccncc1`, the “activity change, positive = enhancement” value was 4.85%.

`CC(=O)[C@H]1CC[C@H]2[C@@H]3CC[C@H]4C[C@H](O)CC[C@]4(C)[C@H]3C(=O)C[C@]12C`: the “activity change, positive = enhancement” value was 14.4%.

Consider `CCCC(C)(COC(N)=O)COC(=O)NC(C)C` (configuration not stated), for which the “activity change, positive = enhancement” value is 5.8%.

Consider `COc1ccc(Cc2nccc3cc(OC)c(OC)cc23)cc1OC`, for which the “activity change, positive = enhancement” value was -16%.

Take `COC[C@H]1OC(=O)c2coc3c2[C@@]1(C)C1=C(C3=O)C2CCC(=O)[C@@]2(C)C[C@H]1OC(C)=O` (some centres not stated): the “activity change, positive = enhancement” value was -5%.

Regarding `c1ccc(C2CC2)c(OCC2=NCCN2)c1`, the “activity change, positive = enhancement” value was 7.74%.

Regarding `Fc1ccc(C(OCCN2CCN(CCCc3ccccc3)CC2)c2ccc(F)cc2)cc1`, the “activity change, positive = enhancement” value is 6.96%.

Regarding `CCCN1CCC[C@@H]2Cc3nc(N)ncc3C[C@H]21`, the “activity change, positive = enhancement” value is 3.22%.

Regarding `O=c1[nH]c2ccccc2n1CCCN1CCC(n2c(=O)[nH]c3cc(Cl)ccc32)CC1`, the “activity change, positive = enhancement” value was 14.8%.
